# Compound activity from PubChem.
# Only some compounds are listed: those with a hit (about 19% of all), similar ones and a draw of the others.
# ELG1 repair inh = qHTS screen for small molecules that inhibit ELG1-dependent DNA repair in human embryonic kidney (HEK293T) cells expressing luciferase-tagged ELG1; HEK293T ELG1-luciferase reporter, luminescence, 16 h; DNA damage induced by 5-fluorouridine; Potency, µM (series often up to 46.1 µM), for inactives: at the top dose activity change, negative = inhibition, usual class: inhibitors; 2.3% of 330,000 active; also: potency is read from the fitted curve at half-maximal effect; nearly all actives have a fitted effect of over 55% in size
#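 Cells (2,000 per well) received 5-fluorouridine plus test compound or DMSO and were incubated 16 hr at 37 °C, 5% CO2. Luciferase activity was read by luminescence 30 min after ONE-Glo addition; signal suppression marked inhibition of damage-induced ELG1 function.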
# HT1080NT lethal = qHTS for induction of synthetic lethality in tumor cells producing 2HG: qHTS for the HT-1080-NT fibrosarcoma cell line; HT-1080-NT fibrosarcoma viability, CellTiter-Glo ATP luminescence, 48 h; 1.6% of 360,000 active; Potency, µM (doses to about 46.1 µM), without a hit: at the highest dose activity, negative = less viability, hits mostly cytotoxic;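 also: NT is the 2HG producing partner of a matched IDH1 knockdown line; potency is read from the fitted curve at half-maximal effect; 0% = DMSO-treated cells and -100% = media-only wells without cells; nearly all actives have a fitted effect of over 55% in size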
#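 HT-1080-NT fibrosarcoma cells (2HG-overproducing), 750 cells/well in RPMI with 5% FBS, dosed after 2 h and incubated 48 h at 37C. CellTiter-Glo luminescence normalized to DMSO and no-cell wells; concentration-response curves fitted and classed.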
# IL-1B inflam inh = qHTS for Inhibitors of Inflammasome Signaling: IL-1-beta AlphaLISA Primary Screen. THP-1 LPS/ATP IL-1B secretion, AlphaLISA, 16 h; active compounds read low. AID 743279, 2014. activity change, % at 57.5 µM. 4.7% of 360,000 active; in the data active = activity change below about -50%; inconclusive = mostly about -30% to -49%
#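 Secreted IL-1B measured by AlphaLISA bead assay after 16 h compound exposure of THP-1 cells; compounds (final up to 57.5 uM) added 1 h before LPS (250 ng/mL) and ATP (1.25 mM) stimulation; lower signal means less secretion.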
# TDP1 cell CPT = qHTS for Inhibitors of human tyrosyl-DNA phosphodiesterase 1 (TDP1): qHTS in cells in presence of CPT. chicken DT40 Tdp1-/-;hTDP1 cells + 20 nM CPT, ATP luminescence, 48 h. Potency, µM (top dose mostly 46.2 µM), for the others: top-dose activity change, negative = growth inhibition, hits mostly inhibitors. 12% of 420,000 active. AID 686979, 2013; also: potency is read from the fitted curve at half-maximal effect; nearly all actives have a fitted effect of over 55% in size
#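 Chicken DT40 Tdp1-/- cells complemented with human TDP1, 400 cells/well, exposed to compounds plus 20 nM camptothecin for at least 48 h at 37 C; viability read as ATP content by CellTiter-Glo luminescence.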
# TDP1 cell noCPT = qHTS for Inhibitors of human tyrosyl-DNA phosphodiesterase 1 (TDP1): qHTS in cells in absence of CPT; DT40 Tdp1-/- hTDP1 cells, no CPT, ATP luminescence, 48 h; Potency, µM (top dose mostly 46.2 µM), for inactives: at the top dose activity change, negative = growth inhibition, most hits filed as inhibitors; 15% of 420,000 active; also: potency is read from the fitted curve at half-maximal effect; nearly all actives have a fitted effect of over 55% in size
#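 Compound effects on proliferation are scored in DT40 Tdp1-/-;hTDP1 cells in the absence of CPT. ATP levels (CellTiter-Glo luminescence) are recorded after a ≥48 hr, 37 °C incubation.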
# HT1080 IDH1KD tx = qHTS for induction of synthetic lethality in tumor cells producing 2HG: qHTS for the HT-1080-IDH1KD cell line; HT-1080 IDH1 knockdown viability, ATP luminescence, 48 h; Potency, µM (titrated, usually from 46.1 µM), for the others: at the top dose activity, negative = toxicity, most hits filed as cytotoxic; 2% of 360,000 active; AID 686971, 2013;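 also: potency is read from the fitted curve at half-maximal effect; 0% = DMSO wells and -100% = cell-free medium wells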
#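 HT-1080-IDH1KD cells (IDH1 knocked down), 750/well in RPMI with 5% FBS, treated with compound 48 h at 37 degrees C. Viability by CellTiter-Glo luminescence, normalised to DMSO and no-cell wells; concentration-response curves classed.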
# An asterisk follows results filed as active; ? = inconclusive; · = no result given; [ ] = remark or other dose. Unless noted, calls follow the shape of the dose curve; as a rule, active = well fitted curve in the direction sought with a large enough effect; inconclusive = small, poorly fitted or top-dose-only effect, or another doubt; inactive = no such curve, though single readings can be large; an effect the other way counts as inactive or inconclusive. Unless noted, % is scaled to controls: 0 for no effect and ±100 for the full control effect.
SMILES,ELG1 repair inh,HT1080NT lethal,IL-1B inflam inh,TDP1 cell CPT,TDP1 cell noCPT,HT1080 IDH1KD tx
O=C(NCCCN1CCOCC1)c1ccc2nc(Cc3ccccc3F)oc2c1,?,12.7%,0.0,9.8%,1.7%,11.2%
COCCCNC(=O)C1CCN(c2cc(C)nc3c(-c4ccc(OC)c(OC)c4)c(C)nn23)CC1,·,·,·,-18.0%,16.4µM*,·
Cc1ccc(C2=Nc3ccccc3N(CC(=O)Nc3ccccc3F)C(=O)C2)cc1C,·,·,·,23.1µM*,25.9µM*,·
Oc1ccc2ccccc2c1C=NC1CCCCC1,11.5%,-14.7%,25.9,?,-27.9%,-27.9%
CN(Cc1ccccc1)C(=O)Cn1c(=O)c2cccn2c2ccc(F)cc21,·,·,·,23.1µM*,6.51µM*,·
CCn1c(SC)nc2c([nH]c3ccccc32)c1=O,·,·,·,-21.8%,3.8%,·
COCCn1c(C)cc(C2=NNC(=NC(C)(C)C)SC2)c1C,?,-17.3%,-8.6,-96.8%,18.4µM*,-5.6%
CCOc1ccc(C(C)NC(=S)NC2CCCCC2)cc1 (stereo unspecified),?,?,-8.9,?,?,-26.6%
O=c1[nH]cnc2c1c(-c1ccccc1)cn2-c1cccc(Cl)c1,?,-6.6%,-7.0,?,?,-0.7%
CCOC(=O)C[C@H]1c2ccc(C(F)(F)F)cc2S(=O)(=O)N1c1cccc(OC)c1,·,-2.0%,0.4,?,?,-12.4%
COc1ccc(OC)c(NC2=C(Cl)C(=O)N(Cc3ccccc3)C2=O)c1,?,-16.2%,-164.8*,?,?,?
S=c1[nH]nc(-c2ccccc2)n1/N=C/c1ccc(-c2ccccc2Cl)o1,21.9%,-14.2%,-6.8,?,13µM*,?
CCCCN(C)CCNC(=O)C1CCCN(S(=O)(=O)c2ccc3c(c2)oc(=O)n3C)C1 (stereo unspecified),·,·,·,-22.7%,-24.3%,·
CCOc1ccc(C(=O)Nc2ccc3nc(N4CCN(CC)CC4)cc(C)c3c2)cc1,-14.1%,-2.1%,?,?,25.9µM*,-6.9%
O=C1C2C3c4ccccc4C(c4ccccc43)C2C(=O)N1Cc1cccnc1 (stereo unspecified),-2.9%,-3.4%,-1.8,?,18.4µM*,-0.3%
CN(C)c1nc(NCc2ccccc2)nc(SCC(=O)Nc2ccccc2)n1,?,?,-77.1*,?,?,?
COc1ccc(C2=NC(C)(C)N(CC(=O)Nc3cccc(C)c3)C2=O)cc1,·,·,·,4.61µM*,3.66µM*,·
Cn1c(Cl)nc2c1c(=O)n(Cc1cccc(Br)c1)c(=O)n2C,-2.8%,-5.2%,-1.9,?,?,-5.5%
CCCN1CCC(NC23CC4CC(CC(C4)C2)C3)CC1,-11.0%,·,·,·,·,·
